Bioassay records deposited in PubChem by Johns Hopkins Ion Channel Center.
KCNQ2 inh: inhibitors of rat KCNQ2 potassium channel. O88943. CHO-K1 KCNQ2, FluxOR thallium flux, 20 min; active compounds read low. B-score at 10 µM. 310,000 tested, 1.1% active. AID 2156;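 active = fluorescence ratio B-score at most minus 3 library SDs, with starting brightness B-score within 2 library SDs, cut at about -5.5 in these data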
Target sequence (O88943 whole entry, looked up): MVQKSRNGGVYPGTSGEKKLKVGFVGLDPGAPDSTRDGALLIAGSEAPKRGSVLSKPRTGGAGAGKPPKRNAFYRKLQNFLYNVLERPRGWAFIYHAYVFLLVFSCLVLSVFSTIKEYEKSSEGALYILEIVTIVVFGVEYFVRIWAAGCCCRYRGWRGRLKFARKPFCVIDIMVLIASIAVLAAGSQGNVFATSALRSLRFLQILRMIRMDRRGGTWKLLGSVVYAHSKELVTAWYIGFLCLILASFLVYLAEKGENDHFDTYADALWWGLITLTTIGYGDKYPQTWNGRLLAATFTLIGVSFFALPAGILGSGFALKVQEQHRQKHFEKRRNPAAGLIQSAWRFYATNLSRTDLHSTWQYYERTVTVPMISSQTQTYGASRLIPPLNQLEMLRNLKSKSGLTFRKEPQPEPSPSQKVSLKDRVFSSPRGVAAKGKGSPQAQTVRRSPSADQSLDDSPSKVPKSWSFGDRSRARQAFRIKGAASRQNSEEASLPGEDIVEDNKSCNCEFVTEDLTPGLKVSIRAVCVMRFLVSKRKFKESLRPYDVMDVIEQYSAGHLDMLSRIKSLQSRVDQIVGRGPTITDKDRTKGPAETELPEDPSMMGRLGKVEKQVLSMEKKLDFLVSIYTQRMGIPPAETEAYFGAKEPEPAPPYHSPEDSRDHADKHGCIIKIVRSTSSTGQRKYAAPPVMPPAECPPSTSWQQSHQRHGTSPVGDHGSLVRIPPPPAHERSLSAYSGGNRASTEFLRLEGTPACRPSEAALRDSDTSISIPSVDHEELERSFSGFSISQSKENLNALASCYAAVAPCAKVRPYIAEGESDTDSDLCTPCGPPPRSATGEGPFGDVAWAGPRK
KCNQ2 pot: potentiators of rat KCNQ2 potassium channel | CHO-K1 KCNQ2, FluxOR thallium flux fluorescence; active compounds read high | B-score at 10 µM | 310,000 tested, 0.54% active | AID 2239 | O88943;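 active = fluorescence ratio B-score at least 3 SD of library B-scores, with initial fluorescence B-score within 3 of them, cut at about 5.3 in these data; same plate scores as AID 2156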;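 also: B-score of peak minus minimum over baseline fluorescence ratio after K+ and Tl+ stimulus; positive B-score means potentiation of KCNQ2 with more thallium influx and brighter signal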
Hits are given with their value; i = inactive; nt = no result given. A selection: hits, their analogues and other compounds. The true share with any hit is near 1.6%.

SMILES | KCNQ2 inh | KCNQ2 pot
O=C(c1ccc2c(c1)OCO2)C1CCCN(Cc2cccc(C(F)(F)F)c2)C1 (stereo not drawn) | i | nt
O=C(C1=C[C@H](C2CCCCC2)C[C@H](OCc2ccc(CO)cc2)O1)N1CCN(Cc2ccccc2)CC1 | -6.7 | i
O=C(CC1SC(=Nc2ccccc2)N(CCc2c[nH]c3ccccc23)C1=O)Nc1ccccc1F (stereo not drawn) | -6.7 | i
CCOc1ccccc1Nc1ccnc2cc(Cl)ccc12 | i | i
Cc1ccc(-c2cc(C(=O)N3CCN(C(=O)c4ccco4)CC3)[nH]n2)cc1C | i | i
CC(C)N(CCNC(=O)c1oc(=O)c2ccccc2c1-c1ccccc1)Cc1ccco1 | i | i
C=CCn1c(SCC(=O)NCCOC)nc2scc(-c3ccco3)c2c1=O | i | nt
CC(C)OCCCn1c(=O)c2ccccc2n2c(CCC(=O)NC3CCN(Cc4ccccc4)CC3)nnc12 | -6 | i
CCN(CC)S(=O)(=O)c1ccc(N2CCOCC2)c(NC(=O)CC(C)(C)C)c1 | i | nt
CN(C)S(=O)(=O)c1cccc(NC(=S)Nc2cc(Cl)cc(Cl)c2)c1 | i | i
O=S(=O)(c1cccc(C(F)(F)F)c1)N1CCC(c2cc(-c3cccc4ccccc34)n[nH]2)CC1 | -6.13 | i
CC(C)CC(=O)/C(=C/c1ccc(N(C)C)cc1)n1cncn1 | i | i
CN(C)[C@@H]1CCC[C@@H]1OC(=O)C(c1ccccc1)c1ccccc1 | i | nt
CC(=O)n1cc(N(C(=O)CCl)c2ccc([N+](=O)[O-])cc2)c2ccccc21 | i | nt
CN(Cc1ccccc1)C(NC(=O)c1ccccc1)C(Cl)(Cl)Cl (stereo not drawn) | -5.8 | i
Cc1ccc(NC(=O)c2cncc(Br)c2)nc1 | i | i
Cc1cccc(NS(=O)(=O)c2cc(C(=O)OC(C)C(=O)NCc3ccc4c(c3)OCO4)ccc2C)c1 (stereo not drawn) | -6.4 | i
Cc1ccc(S(=O)(=O)NCCNc2ccc([N+](=O)[O-])cc2C(F)(F)F)cc1 | i | nt
Cc1ccc(-c2cc(C(F)F)n3ncc(C(=O)N4CCc5ccccc5C4)c3n2)cc1 | i | nt
CCCCCCC(=O)N/N=C/c1ccco1 | i | 10
Cc1ccc(O)c(C2=Nc3ccccc3N=C(c3cccs3)C2)c1 | -5.59 | i
CCOc1ccc(NC(=O)c2ccc(NS(=O)(=O)c3cccs3)cc2)cc1 | i | i
CC(C)Oc1ccc(C(CC(=O)O)Cc2ccccc2)cc1 (stereo not drawn) | i | i
CN1C(=O)/C(=C/c2ccccc2OCc2cccc(F)c2)NC1=S | i | i
COc1ccccc1C(=O)COC(=O)CNS(=O)(=O)c1ccc(C)c(C)c1 | i | nt
SMILES | KCNQ2 inh | KCNQ2 pot
CSCCC(NC(=O)c1ccc(Cl)cc1Cl)C(=O)NCc1ccccn1 (stereo not drawn) | i | nt
CC1CCN(C(=O)CCC(=O)Nc2nnc(C3CCCCC3)s2)CC1 | i | i
S=c1[nH]c(-c2ccc(Cl)cc2)cs1 | i | 19
O=C(CCC(=O)Nc1ccccc1Cl)NNC(=O)Nc1cccc([N+](=O)[O-])c1 | i | nt
Cc1nc2c(C(=O)NCCc3ccccc3Cl)c[nH]n2c(=O)c1Cl | i | 7.2
COc1ccccc1C(=O)NCC(c1ccco1)N1CCc2ccccc21 (stereo not drawn) | -6.3 | i
COc1ccc(Cl)cc1NC(=S)NCCc1ccc(S(N)(=O)=O)cc1 | i | nt
COC(=O)c1ccc(CNC(=O)c2c3c(nc4ccccc24)CCN(Cc2ccccc2)C3)cc1 | -6.18 | i
CCc1cc(C(=O)O)c(NC(=O)C(c2ccccc2)c2ccccc2)s1 | i | i
Cc1ccc(NC(=O)c2cc(C(C)(C)C)nn2Cc2ccccc2)cc1 | i | nt
O=C(NCc1ccccc1Cl)C1(S(=O)(=O)c2ccc(Cl)cc2)CC1 | -5.73 | i
Cc1cc(SC#N)cc(C)c1NC(=O)CCl | i | 6.3
CCOC(=O)N1CCN(C(=O)CSc2nnc3[nH]c(=O)c(C)c(C)n23)CC1 | i | i
COc1cccc(-c2nc(N3CCCCC3C)c3ccccc3n2)c1O (stereo not drawn) | -6.81 | i
Cc1cccc(COCC(Cc2ccccc2)N2CCN(C(=O)c3cccc(C)c3)CCC2=O)c1 (stereo not drawn) | -5.8 | i
COc1ccc(-n2nc3c(c2NC(=O)CCCl)CSC3)cc1 | i | i
O=C(c1noc2c1CSc1ccccc1-2)N1CCN(c2ccc(Cl)cc2)CC1 | -7 | i
Cc1cc(OCc2cc(C(=O)NCCN3CCCCC3CO)no2)cc(C)c1Cl (stereo not drawn) | -7.9 | i
Cc1ccc(S(=O)(=O)N(CC(=O)Nc2cccc(C(F)(F)F)c2)C(=O)N2CCN(C)CC2)cc1 | i | i
Cc1c(C)n(Cc2ccccc2)c2ccc(C(=O)NCCN3CCOCC3)cc12 | i | i
Cc1ccc(S(=O)(=O)N(CC(=O)Nc2ccc(C)cc2C)C(=O)N2CCN(C)CC2)cc1 | i | i
COC(=O)CN(C)C(=O)c1ccc(OC2CCN(S(=O)(=O)N(C)C)CC2)cc1 | i | i
CCOc1ccccc1NC(=O)C(NCCN(C)C)c1ccccc1 (stereo not drawn) | i | i
N#C/C(=C\c1cc(Cl)ccc1O)C(=O)NC1CCCCC1 | i | nt
O=C(O)c1ccc(CN2C(=O)c3cccc4c([N+](=O)[O-])ccc(c34)C2=O)cc1 | -8.6 | i
SMILES | KCNQ2 inh | KCNQ2 pot
Cc1ccc2nc(C)c(C(=O)NN=C3CCCCCC3)n2c1 | i | i
O=C(Nc1ccncc1)C1CC1c1ccccc1 (stereo not drawn) | i | i
N#CC(c1cccc(Cl)c1)c1ccc2c(C(F)(F)F)cc(C(F)(F)F)nc2n1 (stereo not drawn) | i | 15
O=C(Nc1cc(C(F)(F)F)ccc1N1CCCC1)C1=COCCO1 | i | nt
COc1ccc2cc(C(=O)C3CCCN(C(=O)/C=C/c4ccccn4)C3)ccc2c1 (stereo not drawn) | i | nt
CCOc1ccc(NC(=O)CSc2nc3ccccc3nc2N2CC(C)OC(C)C2)cc1 (stereo not drawn) | i | nt
Cc1nc(N2CCN(S(=O)(=O)c3ccccc3C#N)CC2)c2c(-c3cccs3)csc2n1 | i | nt
N/C(=N\OC(=O)c1ccccc1Cl)c1ccccc1 | i | nt
CSc1ccccc1C(=O)N(C)C(c1ccccc1)c1ccccc1 | -5.7 | i
COc1ccccc1OCC(O)Cn1nc(C)cc1C (stereo not drawn) | i | nt
Cc1ccc(NC(=S)NCCc2ccccc2)c(C)c1 | i | nt
COc1ccc(Cl)cc1NC(=O)C[n+]1cccc(C)c1 | i | nt
Cc1ccc(C2=NS(=O)(=O)N(C)C(C(=O)NCc3ccccc3)=C2)cc1 | i | i
Oc1[nH]c2c(Cl)cc(Cl)cc2c1N=NC(=S)NCC1CCCO1 (stereo not drawn) | i | 10.9
Cc1ccc(C)c(OCc2cc(C(=O)N3CC[C@@H]4CCCC[C@H]4C3)no2)c1 | -6.5 | i
CCSC(=O)NC1CCCCC1 | i | i
Cc1cc(N)nc2nc(C(F)(F)F)nn12 | i | nt
CCOC(=O)Cn1nc(-c2ccccc2)nc1-c1ccccc1 | i | nt
CC(C)(C)OC(=O)NCCc1nnc(SCC(=O)c2ccc(Cl)cc2)o1 | i | nt
COC(=O)c1cccc(CSc2nc(-c3ccccc3)c(C#N)c(=O)[nH]2)c1 | i | i
Cc1cccc2c1-c1sc(C(=O)N3CCc4ccccc4C3)cc1CO2 | -5.6 | i
CCOc1ccc(C(=O)CCN2CCCCCC2)cc1 | -6.6 | i
CCOc1ccc(N(CC(=O)N2CCc3ccccc32)S(=O)(=O)c2c(C)noc2C)cc1 | i | nt
CCc1cc(SC#N)cc(C)c1NC(=O)CCl | i | 11
CCOc1ccc(CNC(=O)C2CCN(c3nn4c(=O)cc(C)nc4s3)CC2)cc1 | i | nt
